Reference: PubChem BioAssay (NCI)
The panel holds about 79,000 compounds, 15% with a hit somewhere; the sample as a whole holds those more often. A number with no mark means an inactive call. Activity calls are given as the source filed them. Cut-off read from the data, not from the text of the source: active = growth inhibition above about 70%; inactive = the rest.

Legend:
[1] = NCI Yeast Anticancer Drug Screen. Data for the rad50 strain (AID 155);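 note: 0% = growth of vehicle-only cultures of the same strain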; settings: S. cerevisiae rad50 strain growth inhibition, stronger effect = higher value
Procedure, shortened: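 Vehicle-treated cultures provide the reference for the growth inhibition reported for compound-exposed, repair-deficient yeast.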

[2] = NCI Yeast Anticancer Drug Screen. Data for the mec2-1 strain (AID 157); settings: S. cerevisiae mec2-1 strain, stronger effect = higher value
Procedure, shortened: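 Cells of the genetically defined mec2-1 yeast strain are incubated with test compound. Inhibition of growth is calculated against vehicle-treated controls.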

[3] = NCI Yeast Anticancer Drug Screen. Data for the sgs1 mgt1 strain (AID 161);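 note: 0% = growth of cultures given vehicle only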; settings: S. cerevisiae sgs1 mgt1 strain, stronger effect = higher value
Procedure, shortened: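 Mutant yeast exposed to compound; growth scored against vehicle-only wells.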

[4] = NCI Yeast Anticancer Drug Screen. Data for the cln2 rad14 strain (AID 165);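 note: 0% = growth equal to vehicle treated cultures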; settings: S. cerevisiae cln2 rad14 strain, stronger effect = higher value
Procedure, shortened: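 The screen exposed genetically defined yeast (cln2 rad14) to test compounds and scored growth inhibition relative to vehicle-treated controls.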

[5] = NCI Yeast Anticancer Drug Screen. Data for the bub3 strain (AID 167); settings: S. cerevisiae bub3 mutant strain, stronger effect = higher value
Procedure, shortened: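 Mutant yeast screening strain plus compound; vehicle-treated cultures serve as the 0% inhibition reference.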

[6] = NCI Yeast Anticancer Drug Screen. Data for the mlh1 rad18 strain (AID 175); settings: S. cerevisiae mlh1 rad18 strain growth inhibition, stronger effect = higher value
Procedure, shortened: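 Compound-treated yeast growth, normalised to vehicle controls. Strain bears defined DNA repair mutations.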

[7] = at 5.0 µM (retest, dose inferred, filed as 0.5)
[8] = at 50.0 µM (retest, dose inferred, filed as 5.0)

Structure (SMILES) | growth inhibition [1, 7] | growth inhibition [1, 8] | growth inhibition ([1]; at 50.0 µM) | growth inhibition [2, 7] | growth inhibition [2, 8] | growth inhibition ([2]; at 50.0 µM) | growth inhibition [3, 7] | growth inhibition [3, 8] | growth inhibition ([3]; at 50.0 µM) | growth inhibition [4, 7] | growth inhibition [4, 8] | growth inhibition ([4]; at 50.0 µM) | growth inhibition [5, 7] | growth inhibition [5, 8] | growth inhibition ([5]; at 50.0 µM) | growth inhibition [6, 7] | growth inhibition [6, 8] | growth inhibition ([6]; at 50.0 µM)
CCCCCCCCOc1ccc(/C=C/C(C)=N/NC(N)=NC)cc1OC | 98% (active) | 98% (active) | 98.7% (active) | 98% (active) | 99% (active) | 99% (active) | 82% (active) | 99% (active) | 38.7% | 72% (active) | 93% (active) | 98.3% (active) | 97% (active) | 99% (active) | 99% (active) | 99% (active) | 98% (active) | 98.5% (active)
c1cc(C2=NCCN2)ccc1Nc1ccc(-c2cc3ccc(C4=NCCN4)cc3[nH]2)cc1 | 99% (active) | 99% (active) | 58.1% | 99% (active) | 98% (active) | 99.2% (active) | 99% (active) | 99% (active) | 51.3% | 99% (active) | 99% (active) | 98.9% (active) | 99% (active) | 99% (active) | 99.3% (active) | 99% (active) | 99% (active) | 98.5% (active)
Oc1ccccc1/C=N/NC(=S)NC12CC3CC(CC(C3)C1)C2 | 7% | 19% | 81.3% (active) | 14% | 11% | 29.6% | 27% | 19% | 64.4% | -38% | 20% | 31.1% | 21% | 21% | 42.8% | 10% | 41% | 85.9% (active)
COc1cc(/C=C(\C#N)c2ccc([N+](=O)[O-])cc2)ccc1O | -13% | 1% | 75.4% (active) | -23% | -3% | 51.2% | -16% | -4% | 74% (active) | -5% | 33% | 66.5% | -20% | 50% | 81.7% (active) | -35% | 57% | 64.2%
CC(C)(CN1CCCCC1)C(=O)CC(SCCS(=O)(=O)O)c1ccc(Cl)cc1 (stereo not given) | 16% | 88% (active) | 19.2% | -4% | 91% (active) | 3.7% | -9% | 85% (active) | 39.1% | -1% | 91% (active) | 55.7% | -13% | 97% (active) | 25.6% | 1% | 89% (active) | 11.1%
Cc1cc(O)c2c(c1)C(=O)c1c(c(O)cc(O)c1-c1c(O)cc(O)c3c1C(=O)c1cc(C)cc(O)c1C3=O)C2=O | 14% | 60% | 64.8% | 29% | 70% (active) | 70.3% (active) | 8% | 64% | 69.8% | 27% | 79% (active) | 58.1% | 17% | 69% | 63.7% | -8% | 80% (active) | 59.1%
Cc1occc1C(=S)Nc1ccc(Cl)c(C(=O)OCC2CC2)c1 | -14% | -3% | 84.8% (active) | -21% | 5% | 86% (active) | -15% | -3% | 81.4% (active) | 2% | 62% | 82.5% (active) | -3% | 17% | 80.2% (active) | -2% | 8% | 16.2%
CC1SC(=S)N(c2ccc(Cl)cc2)C1=O (stereo not given) | 4% | 68% | 71% (active) | 0% | 31% | 80.7% (active) | 2% | 47% | 45.5% | 3% | 28% | -108% | -3% | 28% | 85.5% (active) | 3% | 69% | 71.8% (active)
NNc1c(Cl)c(F)c(Cl)c(F)c1Cl | 13% | 17% | 21.6% | 5% | 17% | 36.5% | 4% | 26% | 47.5% | 13% | 24% | 34.2% | 3% | 24% | 54.7% | 17% | 24% | 66.7%
CCCCCCCCCCCCCCNCc1ccccc1 | 99% (active) | 97% (active) | 98.8% (active) | 99% (active) | 98% (active) | 98.5% (active) | 99% (active) | 97% (active) | 98.2% (active) | 99% (active) | 97% (active) | 97.5% (active) | 99% (active) | 97% (active) | 98.6% (active) | 99% (active) | 97% (active) | 97.5% (active)
